An excerpt weighted towards active compounds, which were near 4.4% of everything screened.
D1 ag – activates the human D1 dopamine receptor; P21728; HEK293 T-REx D1 cells, calcium flux, agonist mode; activation, % at 2 µM; 360,000 tested, 1% active; AID 504660; note: 0% is about no effect
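Tetracycline-induced HEK293 TREx D1 cells, force-coupled to calcium signalling, were dye-loaded with a no-wash calcium kit. Compound was pin-added after a 10 s baseline. Fluorescence was read kinetically at 1 cycle/s for 180 s, with calcium rises flagged as agonism.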
USP1 inh – inhibitors of human USP1/UAF1 deubiquitinase; recombinant USP1/UAF1, Ub-Rhodamine cleavage fluorescence; Potency, µM (series often up to 57.1 µM), for the others: at the highest dose activity change, negative = inhibition, hits mostly inhibitors; 390,000 tested, 0.23% active; active = well fitted inhibition curve with a large enough effect; inconclusive = small, poorly fitted or top-dose-only effect; inactive = no such curve, though single readings can be large or run the other way; note: potency is the fitted concentration of half-maximal effect; % is set by controls: 0 for no effect and ±100 for the full control effect; nearly all actives have a fitted effect of over 60% in size
Target sequence (O94782 whole entry, looked up): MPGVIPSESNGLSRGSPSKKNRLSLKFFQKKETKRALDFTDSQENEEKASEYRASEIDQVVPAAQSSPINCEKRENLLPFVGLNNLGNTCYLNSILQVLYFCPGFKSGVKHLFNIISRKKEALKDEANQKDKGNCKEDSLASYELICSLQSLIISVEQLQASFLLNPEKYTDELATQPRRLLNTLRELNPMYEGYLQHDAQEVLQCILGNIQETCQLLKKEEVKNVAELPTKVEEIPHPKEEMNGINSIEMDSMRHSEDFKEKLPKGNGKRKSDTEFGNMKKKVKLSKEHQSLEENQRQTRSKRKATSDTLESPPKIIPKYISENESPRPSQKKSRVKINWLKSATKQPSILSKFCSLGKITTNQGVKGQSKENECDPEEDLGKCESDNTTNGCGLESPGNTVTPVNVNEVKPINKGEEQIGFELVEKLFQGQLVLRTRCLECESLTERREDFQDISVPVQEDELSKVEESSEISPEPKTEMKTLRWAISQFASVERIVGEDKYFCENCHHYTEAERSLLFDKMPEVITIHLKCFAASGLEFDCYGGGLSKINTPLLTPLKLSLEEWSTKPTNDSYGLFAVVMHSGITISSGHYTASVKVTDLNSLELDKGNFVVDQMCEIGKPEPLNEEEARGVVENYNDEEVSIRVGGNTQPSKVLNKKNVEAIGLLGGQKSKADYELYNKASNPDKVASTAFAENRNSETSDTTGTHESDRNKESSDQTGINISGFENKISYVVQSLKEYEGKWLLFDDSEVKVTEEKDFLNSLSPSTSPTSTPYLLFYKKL
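USP1/UAF1 complex (1 nM) preincubated 15 min at room temperature with compound, then Ub-Rho substrate (150 nM final) added. Kinetic fluorescence at 480/540 nm over 6 reads at 60 s intervals; 50 mM HEPES pH 7.8, 0.5 mM EDTA, 0.1 mg/ml BSA, 1 mM TCEP, 0.01% Tween-20.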
D1 antagonist – human D1 dopamine receptor antagonism. P21728. HEK293 TREx D1 cells, calcium flux, dopamine EC80; active compounds read low. activity change, negative = inhibition, % at 10 µM. 360,000 tested, 3.2% active; in the data active = activity change below about -30%; note: % is set by controls: 0 for no effect and ±100 for the full control effect
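Antagonism measured as reduced calcium response to an EC80 dopamine addition following 180 s compound pre-read; cells were inducible HEK293 Trex D1 plated overnight at 30 C, read kinetically at 1 cycle/sec.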
TRHR agonist – activates the human TRH receptor; P34981; TRHR cells, calcium flux fluo-8, FDSS agonist mode; activation, % at 2 µM; 360,000 tested, 0.18% active; AID 493084; note: 0% is about no effect
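TRHR-expressing cells, plated overnight in medium with 10% serum, were loaded with fluo-8 calcium dye at room temperature. After a 10 s baseline, library compound was pin-added and calcium release was recorded kinetically (ex 480/em 530) as agonist response.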
TRHR enhancer – allosteric enhancers of human TRH receptor. TRHR cells, fluo-8 calcium fluorescence, EC20 TRH enhancement. enhancement, % at 2 µM. 360,000 tested, 0.66% active. AID 493056; in the data active = enhancement above about 30%; note: 0% is about no effect
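TRHR-expressing cells loaded with fluo-8 calcium dye were read kinetically (ex 480/em 530) during compound addition, then stimulated with an EC20 of TRH (10 nM final). Enhancement of the Gq-mediated intracellular calcium response was scored.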
D1 potentiator – human D1 dopamine receptor positive modulation | P21728 | HEK293 TREx D1 cells, calcium flux, dopamine EC20 potentiation | potentiation, % at 10 µM | 360,000 tested, 0.036% active; in the data active = potentiation above about 30%; note: 0% is about no effect
* hit, by the source's call; ? = inconclusive; . = no result shown. Cut-off read from the data, not from the text of the source, unless noted: active = activation above about 30%; inactive = the rest.

SMILES	D1 ag	USP1 inh	D1 antagonist	TRHR agonist	TRHR enhancer	D1 potentiator
Cc1ccc(-c2nc(S(=O)(=O)c3ccc(C)cc3)c(SCC(=O)NC3CCCCC3)o2)cc1	0	9%	3	0	-2	1
COc1ccc2c(c1)CC/C(=C\C=C\c1ccccc1OC)C2=O	11	?	-1	1	4	7
CC(C)(CC(=O)O)CC(=O)Nc1ccc(Cl)c(Cl)c1	1	?	-58*	1	2	-3
O=C(Oc1ccc2cc(Br)ccc2c1)N1CCCCCC1	41*	.	-7	1	2	-1
CCOC(=O)C1CCN(S(=O)(=O)c2ccc(OC)c(OC)c2)CC1	6	-5%	1	-1	8	-2
CCCc1cc(=O)[nH]c(SCc2nc(-c3ccc(C)cc3)no2)n1	1	?	8	0	0	-3
CC1CCN(C(C(=O)Nc2ccc3c(c2)OCO3)c2ccccc2)CC1 (configuration not stated)	2	-6%	-42*	-1	-9	-9
COc1ccc(NC(=O)CN(c2ccccc2C)S(C)(=O)=O)c(OC)c1	1	5%	7	0	31*	-2
O=C1c2cccnc2C(Nc2ccccc2Br)N1Cc1ccco1 (configuration not stated)	-3	-11%	-53*	0	0	7
CCOc1ccc(C2CC(=O)NC(NC(=O)c3ccc(C)cc3)=N2)cc1 (configuration not stated)	0	?	19	-1	35*	0
Brc1ccccc1-n1ncc2c1ncn1nc(Cc3ccccc3)nc21	0	-19%	-63*	0	-4	0
O=C1N(Cc2cccc(Cl)c2)C[C@@H]2C[C@@H](c3cccc4ncccc34)N3CCC[C@@]123	3	-21%	-35*	-1	6	-4
COCCNC(=O)c1ccc2nc(CCc3ccccc3)oc2c1	2	-9%	-36*	0	5	-5
CN1CCN(/C(=N\O)c2nonc2N)CC1	5	-18%	-42*	0	-8	-10
Cc1ccc(C(CNC(=O)Nc2ccc(Cl)cc2)N2CCN(C)CC2)cc1 (configuration not stated)	6	-3%	-44*	1	-2	-14
CCN1CCN(CCCOc2ccccc2-c2ccccc2)CC1	17	-14%	-9	1	27	-4
COc1ccc(NC(=O)CSC2=Nc3ccccc3C3=NC(CC(=O)NCCc4ccccc4)C(=O)N23)cc1 (configuration not stated)	3	-9%	5	0	22	-2
CC(C)Cn1cc(C(=O)NCCCN2CCCC2=O)c2c3ccccc3n(C)c2c1=O	-1	-1%	-30*	-1	0	2
CCOC(=O)c1ccc(NC(=O)CSc2nc(-c3cccs3)cc(C(F)(F)F)c2C#N)cc1	50*	-13%	-8	16	-4	-1
CCc1nnc(NC(=O)c2nc(S(=O)(=O)Cc3cccc(C)c3)ncc2Cl)s1	9	-14%	10	0	-1	2
Cc1ccc(C)c(Nc2cc(C(=O)NCCCN(C)C3CCCCC3)c3ccccc3n2)c1	54*	-3%	-34*	5	1	2
COc1ccc(CCN2C(=O)CN(C3CCCCCC3)C(=O)C2c2ccc(C)cc2)cc1OC (configuration not stated)	-1	-17%	11	-1	-2	2
CCN(CC)c1ccc(N)cc1	5	-32%	.	3	-10	8
CCCOc1ccc(C(=O)NNC(=S)NC(=O)CC)cc1	-1	-6%	-71*	-1	-21	-21
COc1ccc(-c2cc(C(F)(F)F)c(C#N)c(SCC(=O)Nc3cccc(C)c3)n2)cc1	10	?	11	3	5	5
SMILES	D1 ag	USP1 inh	D1 antagonist	TRHR agonist	TRHR enhancer	D1 potentiator
Cc1ccc(-n2ncc3c(NCCc4ccccc4)ncnc32)cc1	-3	-3%	-50*	1	7	-2
COc1ccc(CCNc2oc(COc3ccc(Br)cc3)nc2C#N)cc1OC	2	-8%	-32*	0	-1	.
CCCN1CCN(c2nnc(-n3cccc3C(=O)Nc3cc(Cl)ccc3C)s2)CC1	3	?	-1	1	2	-2
COc1cc(CNC2CCCC2)cc(OC)c1	4	3%	6	0	1	4
Cn1nc(C(F)(F)F)c2cc(C(=O)Nc3ccc(C(F)(F)F)cc3)sc21	21	-11%	-45*	2	-11	-7
Cc1ccc(OC(C)C(=O)N(C)Cc2ccccc2)c([N+](=O)[O-])n1 (configuration not stated)	1	-18%	17	2	39*	-15
Cc1cccc(NC(=S)NC2CCSc3ccccc32)c1 (configuration not stated)	8	-17%	-33*	1	-12	-11
COc1cc(/C=C/C(=O)N2CCCc3ccccc32)cc(OC)c1OC	-1	-21%	-33*	-1	-6	-2
CCCCS(=O)(=O)c1oc(-c2cccs2)nc1S(=O)(=O)c1ccc(F)cc1	81*	-22%	1	1	-1	4
CCOC(=O)CC1C(=O)NCCN1c1nc2c(C)cccn2c(=O)c1/C=C1\SC(=S)N(CC(C)C)C1=O (configuration not stated)	111*	.	-15	24	0	-5
Cn1c2cc(Br)sc2c2cnn(Cc3c(F)cccc3Cl)c(=O)c21	0	.	-94*	0	14	0
COc1cc(NC(=O)CCc2c(C)nn(-c3ccc4nnc(C)n4n3)c2C)cc(OC)c1OC	2	-5%	18	-1	4	-3
O=c1c2c([N+](=O)[O-])cc([N+](=O)[O-])cc2sn1-c1ccc(Br)cc1	0	5%	-1	1	5	-10
CCOC(=O)c1sc(=S)n(-c2cccc(C(F)(F)F)c2)c1SC	7	-1%	-32*	0	-5	-1
COc1ccc(-c2onc(C)c2C)cc1S(=O)(=O)N1CCN(c2ccc(Cl)cc2)CC1	0	-8%	5	0	20	3
N#CN=C(c1ccccc1)c1ccccc1	1	1%	15	0	16	-3
CC(CC(=O)N1CCN(c2cccc(Cl)c2)CC1)S(=O)(=O)c1ccc2c(c1)NC(=O)CO2 (configuration not stated)	10	-9%	-15	0	-2	-6
Fc1ccc(C2=NNC(=NCc3ccccc3)SC2)cc1F	0	-10%	-40*	-3	-3	-9

Screening results deposited in PubChem by National Center for Advancing Translational Sciences (NCATS).
